BoNT A protease: BoNT/A light chain protease inhibitors, primary screen, biochemical, flow cytometry, MLPCN library; Botulinum neurotoxin type A light chain protease (Clostridium botulinum A str. ATCC 3502); multiplex microsphere protease substrate cleavage; inhibition, % at 10 µM; 0.17% of 360,000 active; AID 588499, 2011; further: plate controls were buffer without enzyme for full effect and enzyme alone for no effect
Bead autofluor: counter-screen for toxin protease inhibitors: compound fluorescence; compound autofluorescence counterscreen, microsphere flow cytometry; active compounds read high; fluorescence intensity (concentration not given with the values); 3.1% of 360,000 active; AID 624483; in the data active means fluorescence intensity above about 16000; inconclusive means no clear call, values can overlap the other calls
DUSP3 inh: VHR1 phosphatase inhibitors, primary screen, biochemical, absorbance, uHTS; recombinant VHR phosphatase, pNPP absorbance; 0.52% of 290,000 active; AID 1654, 2009; inhibition, % at 13.3 µM; in the data active means inhibition above about 50%
MazEF act: activators of E. coli MazEF toxin-antitoxin RNase, primary screen, biochemical, fluorescence, uHTS. 0.32% of 350,000 active. FAM/BHQ RNA-DNA oligo cleavage fluorescence, 5 h. activation, % at 20 µM. Endoribonuclease toxin MazF (Escherichia coli (strain K12)), P0AE70; in the data active means activation above about 50%
BoNT F protease: BoNT/F light chain protease inhibitors, primary screen, biochemical, flow cytometry, MLPCN library. 0.22% of 360,000 active. Botulinum neurotoxin type F light chain protease (Clostridium botulinum). inhibition, % at 10 µM. Multiplex microsphere protease cleavage assay; in the data active means inhibition above about 35%, passing the limit was not always enough; inconclusive means no clear call, values can overlap the other calls; further: plate controls were buffer without enzyme for full effect and enzyme alone for no effect
Anthrax LF prot: Bacillus anthracis LF protease inhibitors, primary screen, biochemical, multiplex microsphere, MLPCN library | Lethal factor (Bacillus anthracis), P15917 | multiplex microsphere protease cleavage assay | inhibition, % at 10 µM | 0.12% of 360,000 active; further: plate controls were buffer without enzyme for full effect and enzyme alone for no effect
Target sequence (P15917 whole entry, looked up): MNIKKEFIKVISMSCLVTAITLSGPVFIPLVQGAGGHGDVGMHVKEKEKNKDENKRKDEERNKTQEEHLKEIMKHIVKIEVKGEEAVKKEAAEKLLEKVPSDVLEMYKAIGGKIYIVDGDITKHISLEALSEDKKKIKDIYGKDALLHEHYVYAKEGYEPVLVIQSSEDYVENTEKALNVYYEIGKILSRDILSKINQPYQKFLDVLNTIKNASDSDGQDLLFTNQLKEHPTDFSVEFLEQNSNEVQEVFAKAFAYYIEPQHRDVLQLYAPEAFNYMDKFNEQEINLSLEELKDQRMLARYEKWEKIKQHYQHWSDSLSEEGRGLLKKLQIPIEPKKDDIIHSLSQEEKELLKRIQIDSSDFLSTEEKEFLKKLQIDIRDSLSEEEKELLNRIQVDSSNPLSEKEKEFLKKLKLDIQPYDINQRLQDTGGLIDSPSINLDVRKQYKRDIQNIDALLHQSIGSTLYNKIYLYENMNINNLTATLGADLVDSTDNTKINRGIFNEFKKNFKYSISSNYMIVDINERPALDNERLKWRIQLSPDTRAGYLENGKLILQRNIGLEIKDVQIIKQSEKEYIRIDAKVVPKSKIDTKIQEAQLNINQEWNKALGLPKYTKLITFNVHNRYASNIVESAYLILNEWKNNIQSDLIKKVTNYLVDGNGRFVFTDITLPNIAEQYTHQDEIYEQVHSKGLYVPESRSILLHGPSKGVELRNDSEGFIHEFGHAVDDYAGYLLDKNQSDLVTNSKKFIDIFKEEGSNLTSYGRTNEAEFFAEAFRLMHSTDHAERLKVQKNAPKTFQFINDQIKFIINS
Starred values were filed as active, the others as inactive; ? = inconclusive; / = no result given; ! = repeats disagree. In the library only some 4.1% were active in any assay of this set; here they are far more common. Unless noted, no stated cut-off is given here; in the data, active means inhibition above about 30%; inconclusive means no clear call, values can overlap the other calls; inactive means below that.

SMILES	BoNT A protease	Bead autofluor	DUSP3 inh	MazEF act	BoNT F protease	Anthrax LF prot
COc1ncnc(-c2ccccc2)c1-c1ccccc1	-0.1	5390	/	5.6	-2.9	-4.9
O=C(c1cnc(-c2ccccc2)s1)c1ccc(Cl)cc1Cl	?	22951*	20.8	-1.7	-3.2	-2.0
O=C(Nc1cccnc1Cl)c1cccc(F)c1	/	/	29.8	/	/	/
C[C@H]1CN([C@@H](C)CO)C(=O)c2cc(Br)cnc2O[C@@H]1CN(C)C(=O)c1ccncc1	-0.5	3707	/	6.4	2.7	3.5
COCCNC(=O)Cn1nc(-c2ccccc2F)ccc1=O	-2.5	3560	16.6	-10.5	-24.2	-4.0
Cc1csc(C(=O)O)c1NC(=O)c1c(Cl)cccc1Cl	-2.0	3628	13.9	-1.1	-14.3	8.6
CCOc1ccc(NC(=O)CN(C)C(=O)C(C)Oc2ccc(Cl)cc2)cc1OCC (configuration not stated)	/	/	/	4.7	/	/
CCn1c(SCC(=O)Nc2ccccc2OC)nnc1-c1cnccn1	-1.3	16989*	11.8	6.6	-1.5	-3.9
O=C1COc2ccccc2C(c2nc3ccccc3[nH]2)N1C1CC1 (configuration not stated)	1.5	5758	/	/	6.6	11.1
CC(=O)Nc1ccc(S(=O)(=O)N2CCOCC2)cc1	2.2	21279*	0.9	9.0	3.8	-1.5
C=CCN1C(=O)C(C)NC1=S (configuration not stated)	4.5	3631	32.9	6.7	?	-6.8
Cc1cccc(C(=O)Nc2cccnc2Cl)c1	65.8*	2572	-10.7	13.3	-160.0	-24.6
O=C(NCCSCc1ccco1)c1ccc(=O)[nH]c1	-2.6	3253	-2.6	-2.2	-11.7	-7.0
CCOC(=O)C1CCN(S(=O)(=O)c2ccccc2[N+](=O)[O-])CC1	-4.1	4009	/	4.1	?	-12.5
CCOC(=O)CCCCC(=O)c1[nH]c(=O)[nH]c1C[n+]1ccccc1	/	/	11.1	/	/	/
O=C(CSc1nnc(-c2ccccc2O)o1)N1CCc2ccccc2C1	?	20351*	35.8	-3.7	-1.2	1.1
O=C(/C(=N/N=C/c1ccc(O)c(O)c1)c1ccccc1)c1ccccc1	-0.2	2562	-44.7	3.0	-4.9	-2.0
Cn1c2ccc(F)cc2c2nc3ccccc3nc21	14.9	3088	38.8	111.4*	?	10.1
N#CCCCSc1nnc(CSc2nc3ccccc3s2)n1-c1ccccc1	0.1	2899	11.8	-2.6	-7.1	-2.3
CN(C)S(=O)(=O)c1ccc(C(=O)N(c2ccccn2)c2ccccn2)cc1	0.9	22500*	-13.1	1.7	1.8	-0.2
O=S(=O)(c1ccc(F)cc1)N1CCN(c2ncccn2)CC1	-1.3	4419	24.5	0.3	1.8	-1.6
O=C(O)c1cccc(N2C(=O)c3cccnc3C2=O)c1	?	23303*	4.8	7.3	-3.7	-4.0
O=C(C1CCCN(S(=O)(=O)Cc2ccccc2)C1)N1CCC(Cc2ccccc2)CC1 (configuration not stated)	3.9	21341*	19.6	-6.8	4.5	-1.8
CCOC(=O)c1cc2sccc2n1Cc1ccccc1	0.7	7664	-18.6	-5.0	13.5	0.4
CCc1nnc2n1N=C(c1ccc(OC)cc1)CS2	-3.1	17512*	20.4	9.4	-10.3	-4.5
SMILES	BoNT A protease	Bead autofluor	DUSP3 inh	MazEF act	BoNT F protease	Anthrax LF prot
CCC(CC)=N/N=C/c1c(O)n(CC)c2cc(C3=NNC(=O)CC3)ccc12	0.3	4857	-22.4	3.6	-12.8	-2.9
Cc1cc(C(=O)N/N=C/c2c(C)nn(-c3ccccc3)c2C)n[nH]1	/	/	-2.7	10.4	/	/
CCC(=O)Nc1cc(-c2nn(C)c(=O)c3ccccc23)ccc1N1CCOCC1	1.5	9232	36.8	7.6	5.3	3.2
COc1cccc(C(=O)/C=C/Nc2cc(C)ccc2O)c1	0.4	23605*	-4.7	8.1	-0.7	-1.6
CC(NC(=O)C(Cc1ccccc1)NC(=O)c1ccccc1)C(=O)O (configuration not stated)	?	22982*	22.6	1.8	-1.2	-0.8
C/C(=C\C(=O)c1ccc(C)o1)Nc1ccc2c(c1)OCO2	-1.7	23606*	-0.2	6.3	-11.7	-11.8
COc1ccc2c(c1)C1=NN(/C(C)=C\C(C)=O)C(c3ccccc3)C1CC2 (configuration not stated)	3.0	21972*	11.8	-10.2	-4.2	5.8
COc1ccc(N/C=C\C(=O)c2ccc(C)cc2)cc1OC	-0.4	2681	-6.4	254.9*	-0.6	-3.5
CCOC(=O)C1CCN(C(=O)CSCCSCC(=O)N2CCC(C(=O)OCC)CC2)CC1	-1.1	3376	-5.0	0.8	-0.8	0.8
COc1ccc(CN(CCC#N)C(=S)NC(=O)c2ccccc2)cc1	-0.1	2689	27.0	2.5	0.0	-0.4
O=C1NC[C@@H](CCCCN2CCN(Cc3ccccc3)C(=O)C2=O)N(Cc2ccccc2)C1=O	0.0	5079	/	/	-3.2	-7.6
OCCn1ccc(-c2ccccc2OCc2ccc(F)cc2)n1	-3.3	3130	11.3	-11.7	-6.1	-6.0
Cc1ccc2c(C)nc(Nc3nc(CSc4nnc(C)s4)cc(=O)[nH]3)nc2c1	-0.1	11178	17.2	95.7*	-3.5	-6.9
Cc1cc(O)c(C(C[N+](=O)[O-])c2ccc(Cl)cc2Cl)c(=O)o1 (configuration not stated)	-7.4	17730*	22.8	-12.1	-8.5	-3.8
COc1ccc(-n2cc(-c3ccc(OC)c(OC)c3)[nH]c2=S)cc1	0.0	3345	50.6*	-1.5	3.2	-8.0
[O-][N+]1=c2ccc(Nc3ccccc3)cc2=NC12CCCCC2	-1.4	16589*	7.1	-0.4	-14.8	-7.9
COc1cc(C(=O)N(Cc2ccco2)Cc2cc3ccccc3[nH]c2=O)cc(OC)c1OC	?	23180*	-11.7	-0.1	-3.6	-1.2
